28 sequences from the supplement of paper PMC12645437, “Orthogonal IMiD-Degron Pairs Induce Selective Protein Degradation in Cells” (ACS Chemical Biology, 2025) can be followed below.

Whole data set: some 8,300 sequences, median “log2 fold change of degron read counts, EGFP-low vs EGFP+ sorted cells (limma voom), compound-induced degradation” near -1.1, cut for the highest 2% near 3.2. This is one part of a sample in which the highest values are shown more often than they occur.

In the assay the target is T1, CRBN, Q96SW2.
T1 chain: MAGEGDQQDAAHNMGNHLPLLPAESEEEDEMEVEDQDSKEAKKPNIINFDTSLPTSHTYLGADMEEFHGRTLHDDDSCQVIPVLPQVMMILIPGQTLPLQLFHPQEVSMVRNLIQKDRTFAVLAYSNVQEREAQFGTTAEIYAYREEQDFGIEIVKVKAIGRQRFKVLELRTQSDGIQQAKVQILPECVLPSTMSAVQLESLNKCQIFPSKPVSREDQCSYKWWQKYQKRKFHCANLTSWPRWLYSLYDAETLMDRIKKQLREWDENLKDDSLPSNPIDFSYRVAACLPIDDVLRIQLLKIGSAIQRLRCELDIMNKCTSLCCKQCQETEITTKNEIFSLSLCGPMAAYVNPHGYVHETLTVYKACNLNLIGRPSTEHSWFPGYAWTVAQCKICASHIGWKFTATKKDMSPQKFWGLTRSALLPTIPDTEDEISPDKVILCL
Nature of the assay: log2 fold change of degron read counts, EGFP-low vs EGFP+ sorted cells (limma voom), compound-induced degradation; higher = more compound-induced degradation of the degron-EGFP fusion; degrons are variants of IKZF1/3 zinc finger 2; compound dose not given here. The following applies: Jurkat, 18 h. On the procedure:
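Pooled library of 8380 IKZF3 ZF2 degron mutants (positions 146-167 varied within the IKZF3 130-189 degron; only the varied core is printed, flanks not printed) fused to EGFP with IRES-mCherry, lentivirally expressed in Jurkat cells. mCherry+ cells were treated with one IMiD compound for 18 h (dose not stated) and FACS-sorted into EGFP-low and EGFP+ populations. Degron sequences were counted by NGS, and log2FC (EGFP-low vs EGFP+) was estimated by limma voom over 3 biological replicates.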

The mark [1] stands for this setting: compound: compound 19 (5-tert-butyl-thalidomide).
Where [2] appears, read: compound: compound 22 (5-morpholino-thalidomide).
[3] abbreviates: compound: compound 33 (diphenyl IMiD analogue).
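Note: pooled lentiviral library of zinc finger degron-EGFP fusions in mCherry-positive Jurkat cells, FACS-sorted after compound exposure, with degron abundance counted by next-generation sequencing.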

On to FSCPICGAMFTQKGNLLRHIKL [46F_47S_49P_50I_52G_53A_54M_55F_67L_, Q9UKT9], for which the “log2 fold change of degron read counts” value was 1.66 under setting [1], 1.01 under setting [2], 1.5 under setting [3] and 0.771 (compound: thalidomide).

As to FGCPICGAMFTQKGNLLRHIKL [46F_47G_49P_50I_52G_53A_54M_55F_67L_, Q9UKT9], the “log2 fold change of degron read counts” value reads like this: under setting [1], 3.33; under setting [2], 2.19; under setting [3], 1.89; (compound: thalidomide) 0.606.

With FQCPICGAMFTQKGNLLRHIKL [46F_47Q_49P_50I_52G_53A_54M_55F_67L_, Q9UKT9], the “log2 fold change of degron read counts” value reads like this: under setting [1], -0.249; under setting [2], 2.56; under setting [3], 2.51; (compound: thalidomide) 3.62.

Take FQCPICGADFTQKGNLLRHIKL [46F_47Q_49P_50I_52G_53A_54D_55F_67L_, Q9UKT9]: the “log2 fold change of degron read counts” value turned out to be 0.457 under setting [1], 1.55 under setting [2], 2.48 under setting [3] and 3.81 (compound: thalidomide).

For the sequence FVCPICGAMFTQKGNLLRHIKL [46F_47V_49P_50I_52G_53A_54M_55F_67L_, Q9UKT9], the “log2 fold change of degron read counts” value under setting [1] was -0.498, the “log2 fold change of degron read counts” value under setting [2] was 1.33, the “log2 fold change of degron read counts” value under setting [3] was 1.86 and the “log2 fold change of degron read counts” value (compound: thalidomide) is 1.85.

As to FYCPICGAMFTQKGNLLRHIKL [46F_47Y_49P_50I_52G_53A_54M_55F_67L_, Q9UKT9], the “log2 fold change of degron read counts” value under setting [1] was 2.65, the “log2 fold change of degron read counts” value under setting [2] amounted to 2.73, the “log2 fold change of degron read counts” value under setting [3] was 2.02 and the “log2 fold change of degron read counts” value (compound: thalidomide) was found to be 0.0372.

In the case of FVCPICGADFTQKGNLLRHIKL [46F_47V_49P_50I_52G_53A_54D_55F_67L_, Q9UKT9], the “log2 fold change of degron read counts” value by setting is: under setting [1], -1.19; under setting [2], 1.3; under setting [3], 1.21; (compound: thalidomide) 1.95.

As to FSCPICGADFTQKGNLLRHIKL [46F_47S_49P_50I_52G_53A_54D_55F_67L_, Q9UKT9], the “log2 fold change of degron read counts” value under setting [1] was 1.3, the “log2 fold change of degron read counts” value under setting [2] worked out at 0.182, the “log2 fold change of degron read counts” value under setting [3] is 1.52 and the “log2 fold change of degron read counts” value (compound: thalidomide) turned out to be 0.227.

Consider FHCPICGAMFTQKGNLLRHIKL [46F_47H_49P_50I_52G_53A_54M_55F_67L_, Q9UKT9], for which the “log2 fold change of degron read counts” value under setting [1] was determined as 1.97, the “log2 fold change of degron read counts” value under setting [2] was found to be 1.9, the “log2 fold change of degron read counts” value under setting [3] was found to be 1.34 and the “log2 fold change of degron read counts” value (compound: thalidomide) is 0.306.

As for FGCNICGACFTQKGNLLRHIKL [46F_47G_49N_50I_52G_53A_54C_55F_67L_, Q9UKT9], the “log2 fold change of degron read counts” value was 1.07 under setting [1], 2.09 under setting [2], 1.61 under setting [3] and 0.355 (compound: thalidomide).

Turning to FDCNVCGAMFTQKGNLLRHIKL [46F_47D_49N_50V_52G_53A_54M_55F_67L_, Q9UKT9], the “log2 fold change of degron read counts” value runs as follows: under setting [1], -2.41; under setting [2], -2.06; under setting [3], -1.24; (compound: thalidomide) -0.963.

For the sequence FECPQCGAKFTQKGNLLRHIKL [46F_47E_49P_50Q_52G_53A_54K_55F_67L_, Q9UKT9], the “log2 fold change of degron read counts” value under setting [1] was -1.95, the “log2 fold change of degron read counts” value under setting [2] is -2.7, the “log2 fold change of degron read counts” value under setting [3] is -2.13 and the “log2 fold change of degron read counts” value (compound: thalidomide) is 0.127.

As for FWCDICGALFTQKGNLLRHIKL [46F_47W_49D_50I_52G_53A_54L_55F_67L_, Q9UKT9], the “log2 fold change of degron read counts” value by setting is: under setting [1], 2.43; under setting [2], 2.23; under setting [3], 0.921; (compound: thalidomide) -1.11.

With FNCPICGAGFTQKGNLLRHIKL [46F_47N_49P_50I_52G_53A_54G_55F_67L_, Q9UKT9], the “log2 fold change of degron read counts” value is 2.9 under setting [1], 0.718 under setting [2], 0.577 under setting [3] and 0.35 (compound: thalidomide).

As to LVCEICGFFCTQKGNLLRHIKL [46L_47V_49E_50I_52G_53F_54F_55C_67L_, Q9UKT9], the “log2 fold change of degron read counts” value came to 0.178 under setting [1], 0.388 under setting [2], 0.876 under setting [3] and 1.42 (compound: thalidomide).

As to FMCPICGACFTQKGNLLRHIKL [46F_47M_49P_50I_52G_53A_54C_55F_67L_, Q9UKT9], the “log2 fold change of degron read counts” value under setting [1] was -0.174, the “log2 fold change of degron read counts” value under setting [2] turned out to be 0.429, the “log2 fold change of degron read counts” value under setting [3] worked out at 2.49 and the “log2 fold change of degron read counts” value (compound: thalidomide) worked out at 1.41.

Regarding FSCPICGACFTQKGNLLRHIKL [46F_47S_49P_50I_52G_53A_54C_55F_67L_, Q9UKT9], the “log2 fold change of degron read counts” value under setting [1] was 2.84, the “log2 fold change of degron read counts” value under setting [2] came to 2.22, the “log2 fold change of degron read counts” value under setting [3] was 2.64 and the “log2 fold change of degron read counts” value (compound: thalidomide) amounted to 1.47.

On to FYCPICGACFTQKGNLLRHIKL [46F_47Y_49P_50I_52G_53A_54C_55F_67L_, Q9UKT9], for which the “log2 fold change of degron read counts” value is 3.5 under setting [1], 3.63 under setting [2], 2.59 under setting [3] and 1.59 (compound: thalidomide).

For FCCPICGACFTQKGNLLRHIKL [46F_47C_49P_50I_52G_53A_54C_55F_67L_, Q9UKT9], the “log2 fold change of degron read counts” value was 2.52 under setting [1], 2.23 under setting [2], 2.82 under setting [3] and 2.11 (compound: thalidomide).

Consider FQCPICGACFTQKGNLLRHIKL [46F_47Q_49P_50I_52G_53A_54C_55F_67L_, Q9UKT9], for which the “log2 fold change of degron read counts” value was determined as 0.828 under setting [1], 3.06 under setting [2], 2.53 under setting [3] and 3.77 (compound: thalidomide).

Consider FNCPICGACFTQKGNLLRHIKL [46F_47N_49P_50I_52G_53A_54C_55F_67L_, Q9UKT9], for which the “log2 fold change of degron read counts” value was determined as 2.34 under setting [1], 1.06 under setting [2], 1.37 under setting [3] and 0.843 (compound: thalidomide).

As to FICPICGACFTQKGNLLRHIKL [46F_47I_49P_50I_52G_53A_54C_55F_67L_, Q9UKT9], the “log2 fold change of degron read counts” value under setting [1] is -0.628, the “log2 fold change of degron read counts” value under setting [2] stood at 2.02, the “log2 fold change of degron read counts” value under setting [3] amounted to 1.94 and the “log2 fold change of degron read counts” value (compound: thalidomide) amounted to 2.17.

Take FDCPICGACFTQKGNLLRHIKL [46F_47D_49P_50I_52G_53A_54C_55F_67L_, Q9UKT9]: the “log2 fold change of degron read counts” value under setting [1] was determined as 1.96, the “log2 fold change of degron read counts” value under setting [2] worked out at 0.401, the “log2 fold change of degron read counts” value under setting [3] worked out at 2.22 and the “log2 fold change of degron read counts” value (compound: thalidomide) turned out to be 2.13.

Consider FVCPICGACFTQKGNLLRHIKL [46F_47V_49P_50I_52G_53A_54C_55F_67L_, Q9UKT9], for which the “log2 fold change of degron read counts” value turned out to be 0.0061 under setting [1], 2.13 under setting [2], 2.08 under setting [3] and 2.38 (compound: thalidomide).

As to FWCPICGACFTQKGNLLRHIKL [46F_47W_49P_50I_52G_53A_54C_55F_67L_, Q9UKT9], the “log2 fold change of degron read counts” value under setting [1] worked out at 3.58, the “log2 fold change of degron read counts” value under setting [2] was 3.31, the “log2 fold change of degron read counts” value under setting [3] turned out to be 2.4 and the “log2 fold change of degron read counts” value (compound: thalidomide) amounted to 1.46.

Take FACPICGACFTQKGNLLRHIKL [46F_47A_49P_50I_52G_53A_54C_55F_67L_, Q9UKT9]: the “log2 fold change of degron read counts” value is 3.48 under setting [1], 2.09 under setting [2], 1.78 under setting [3] and 1.06 (compound: thalidomide).

With FLCPICGACFTQKGNLLRHIKL [46F_47L_49P_50I_52G_53A_54C_55F_67L_, Q9UKT9], the “log2 fold change of degron read counts” value is 0.664 under setting [1], -0.175 under setting [2], 1.79 under setting [3] and 1.62 (compound: thalidomide).

As to FDCDQCGAEFTQKGNLLRHIKL [46F_47D_49D_50Q_52G_53A_54E_55F_67L_, Q9UKT9], the “log2 fold change of degron read counts” value is -3.44 under setting [1], -3.7 under setting [2], -3.04 under setting [3] and -3.25 (compound: thalidomide).
